This is part of a sample that, as a whole, favours compounds with a hit. Of some 83,000 tested, about 20% had one in any assay.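 Values shown are percent growth following 48 h exposure of cells in 96-well plates to a single concentration of compound; below 10 was considered active.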 Values without a mark were called inactive. Calls of active or inactive are those of the source.

Growth data for 13 compounds are collected here from PubChem BioAssay (NCI).

Among the test systems are DU-145 prostate; K-562 leukemia; MALME-3M melanoma; MDA-MB-231 breast; RXF 393 renal; SF-268 CNS; SF-295 CNS; SF-539 CNS; UACC-257 melanoma; M14 melanoma.
Common to all, as to test: NCI-60 one-dose screen, 48 h (100 = growth as untreated, 0 = no growth, -100 = all killed)
What all share (conditions): 10 µM unless noted

With `Cc1ccc(S(=O)(=O)NC(CCC(=O)Nc2ccccc2)C(=O)Nc2ccccc2)cc1` (stereo not given), the growth with DU-145 prostate was 5.02% (active); with K-562 leukemia it was 3.93% (active); in the assay with MALME-3M melanoma, -36.5% (active); with MDA-MB-231 breast, -30.1% (active); in the assay with RXF 393 renal, -24.6% (active); with SF-268 CNS, 8.46% (active). Besides, the growth in the assay on SF-295 CNS was -3.31% (active); with SF-539 CNS, -75.6% (active); with UACC-257 melanoma, -18.4% (active); in the assay on M14 melanoma it was 3.93% (active).
As to `COc1ccc(/C=N/c2cc(C(C)(C)C)nn2-c2ccccc2)cc1`, the growth is 113% with DU-145 prostate; 92.2% in the assay on K-562 leukemia; 121% in the assay with MALME-3M melanoma; 99.7% in the assay on MDA-MB-231 breast; 126% in the assay on RXF 393 renal; 101% with SF-268 CNS. In addition, the growth with SF-295 CNS is 96.6%; in the assay with SF-539 CNS, 92.5%; with UACC-257 melanoma, 96.8%; with M14 melanoma, 115%.
As to `CN1CCN(Cc2ccc(NC(=O)c3cncc(C#Cc4c(N)ncc5ccc(F)cc45)c3)cc2C(F)(F)F)CC1`, the growth was 46.2% with DU-145 prostate; -33.4% (active) in the assay on K-562 leukemia; -80.7% (active) in the assay on MALME-3M melanoma; -38.4% (active) with MDA-MB-231 breast; -73.8% (active) with RXF 393 renal; 35.7% in the assay on SF-268 CNS. Further, the growth was 52.2% in the assay on SF-295 CNS, -68.2% (active) in the assay with SF-539 CNS, -55.9% (active) with UACC-257 melanoma and -73.7% (active) in the assay on M14 melanoma.
As to `CCOC1=C(Cl)C(=O)C(OCC)=C(Cl)C1=O`, the growth with DU-145 prostate was 106%; with K-562 leukemia, 82.5%; in the assay with MALME-3M melanoma it was 103%; in the assay with MDA-MB-231 breast, 103%; in the assay on RXF 393 renal, 105%; with SF-268 CNS it was 107%. Also, the growth in the assay with SF-295 CNS was 96.4%; in the assay with SF-539 CNS it was 101%; in the assay with UACC-257 melanoma, 103%; in the assay with M14 melanoma, 110%.
Take `C/C=C(/C)C(=O)OC1C=C(CO)C(=O)C(OC(=O)/C(C)=C\C)C1C(C)C` (stereo not given): the growth in the assay on DU-145 prostate is -90.9% (active); with K-562 leukemia, -18.3% (active); in the assay with MALME-3M melanoma, -91.2% (active); in the assay on MDA-MB-231 breast, -61.2% (active); with RXF 393 renal it was -79.2% (active); with SF-268 CNS, -57.3% (active). In addition, the growth with SF-295 CNS was -54.3% (active); in the assay on SF-539 CNS, -92.1% (active); in the assay with UACC-257 melanoma, -48.8% (active); in the assay with M14 melanoma it was -84.7% (active).
Consider `COc1ccc2c(c1)/C(=C1/S/C(=N/c3nnc(C)s3)NC1=O)C(=O)N2Cc1ccc(Br)cc1`, for which the growth in the assay on DU-145 prostate was 41.6%; with K-562 leukemia, 34.8%; with MALME-3M melanoma it was 68.3%; in the assay with MDA-MB-231 breast it was 53.4%; with RXF 393 renal it was 49.6%; in the assay with SF-268 CNS, 36%. The growth in the assay on SF-295 CNS is 15.4%; in the assay on SF-539 CNS, 42.7%; in the assay on UACC-257 melanoma, 57.4%; with M14 melanoma, 37%.
Consider `O=C(CN1C(=O)NC(c2ccccc2)(c2ccccc2)C1=O)c1ccc(N2CCCC2)cc1`, for which the growth in the assay with DU-145 prostate is 107%; in the assay with K-562 leukemia, 29.5%; in the assay on MALME-3M melanoma, 72.1%; with MDA-MB-231 breast, 113%; in the assay on RXF 393 renal, 81%; in the assay with SF-268 CNS, 97.8%. Besides, the growth was 72.1% in the assay on SF-295 CNS, 100% in the assay with SF-539 CNS, 85.8% in the assay on UACC-257 melanoma and 52.9% with M14 melanoma.
As for `Nc1nc2cc(O)ccc2n2cc3c(F)cccc3c12`, the growth with DU-145 prostate was 33.4%; in the assay on K-562 leukemia, 29.4%; in the assay on MALME-3M melanoma, 33.3%; in the assay with MDA-MB-231 breast, 38.8%; with RXF 393 renal, 5.51% (active); in the assay on SF-268 CNS, 19.1%. The growth in the assay on SF-295 CNS is 11.9%; with SF-539 CNS, 13.7%; in the assay on UACC-257 melanoma it was 50.9%; in the assay on M14 melanoma, 23%.
On to `O=C(Nc1ccc(Cl)c(Cl)c1)O/N=C\c1c(Cl)ccc([N+](=O)[O-])c1Cl`, for which the growth was -82.5% (active) in the assay with DU-145 prostate; -7.08% (active) in the assay with K-562 leukemia; -44.9% (active) in the assay with MALME-3M melanoma; -59.7% (active) in the assay on MDA-MB-231 breast; -45.1% (active) with RXF 393 renal; -4.9% (active) in the assay with SF-268 CNS. Besides, the growth was 83.9% in the assay on SF-295 CNS, 4.51% (active) in the assay on SF-539 CNS, -49.2% (active) with UACC-257 melanoma and 32% with M14 melanoma.
For the compound `CCCC(C)c1cc(Cc2cc(Cl)cc(Cl)c2O)c(O)c(Cc2cc(Cl)cc(Cl)c2O)c1` (stereo not given), the growth is 26.8% in the assay on DU-145 prostate; 7.77% (active) with K-562 leukemia; -22.2% (active) in the assay with MALME-3M melanoma; -13.4% (active) with MDA-MB-231 breast; -10% (active) with RXF 393 renal; 16.3% in the assay with SF-268 CNS. In addition, the growth in the assay with SF-295 CNS is -38.6% (active); with SF-539 CNS, -3.24% (active); in the assay on UACC-257 melanoma, -3.64% (active); with M14 melanoma, 7.97% (active).
As to `CC(=O)c1ccc2c(c1)c1ccccc1n2C`, the growth is 104% with DU-145 prostate; 86.7% with K-562 leukemia; 105% with MALME-3M melanoma; 102% with MDA-MB-231 breast; 94.7% in the assay on RXF 393 renal; 101% with SF-268 CNS. The growth in the assay on SF-295 CNS is 85.8%; in the assay with SF-539 CNS it was 108%; in the assay on UACC-257 melanoma, 104%; with M14 melanoma, 106%.
On to `NC(=O)CC(NC(=O)COc1ccc(Cl)cc1Cl)C(=O)O` (stereo not given), for which the growth was 104% in the assay on DU-145 prostate; 103% with K-562 leukemia; 105% in the assay on MALME-3M melanoma; 105% in the assay on MDA-MB-231 breast; 108% in the assay on RXF 393 renal; 101% in the assay with SF-268 CNS. Also, the growth was 100% in the assay with SF-295 CNS, 111% in the assay with SF-539 CNS, 107% with UACC-257 melanoma and 106% in the assay on M14 melanoma.
Consider `O=C(Nc1cccc2[nH]c(C(F)(F)F)nc12)c1ccc(F)cc1`, for which the growth with DU-145 prostate is 88.3%; in the assay with K-562 leukemia, 24.8%; in the assay with MALME-3M melanoma it was 74%; with MDA-MB-231 breast, 83.7%; in the assay on RXF 393 renal it was 88%; with SF-268 CNS it was 86.1%. In addition, the growth in the assay on SF-295 CNS was 86.6%; in the assay on SF-539 CNS it was 80%; in the assay with UACC-257 melanoma it was 89.7%; in the assay on M14 melanoma, 92%.
